Data taken from PubChem BioAssay AID624100 (ICCB-Longwood Screening Facility, Harvard Medical School, 2012).
Some of the results follow. Calls of active or inactive are those of the source.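 The calls were made as follows: active = average inhibition over replicates above about 50%, so the earlier screening hit is confirmed (limit read from the data); inactive = the rest, counted as false positives.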

Each molecule was assayed against Ubiquitin carboxyl-terminal hydrolase isozyme L5 (Homo sapiens) (UniProt Q9Y5K5) (assay: retest of human UCH37 deubiquitinase inhibitors, confirmation, biochemical, Ub-AMC cleavage rate, fluorescence (AID 624100;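 also: based on cleavage rate fitted by regression over a 30 min kinetic read; 0% = proteasome plus Ub-AMC and 100% = Ub-AMC without proteasome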)). Conditions: Proteasome-bound UCH37, Ub-AMC cleavage fluorescence; at 20 µM; stronger effect = higher value.
Chain of Ubiquitin carboxyl-terminal hydrolase isozyme L5 (Homo sapiens) (Q9Y5K5 whole entry, looked up): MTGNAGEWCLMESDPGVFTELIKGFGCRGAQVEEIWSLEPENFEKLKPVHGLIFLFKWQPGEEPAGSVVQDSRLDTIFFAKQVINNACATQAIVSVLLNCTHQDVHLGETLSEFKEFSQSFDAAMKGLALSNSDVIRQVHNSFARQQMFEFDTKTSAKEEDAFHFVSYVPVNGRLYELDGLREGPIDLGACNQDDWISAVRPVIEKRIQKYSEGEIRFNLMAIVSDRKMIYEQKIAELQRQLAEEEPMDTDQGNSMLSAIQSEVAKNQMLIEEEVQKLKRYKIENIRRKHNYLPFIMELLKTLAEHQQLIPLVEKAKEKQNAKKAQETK

| SMILES | inhibition |
| --- | --- |
| CCCCCCCCn1c2c(c(=N)c3c1CCC3)CCCC2 | 42.2% (inactive) |
| O=C(/C=C/c1ccccc1)c1ccoc1 | 8.47% (inactive) |
| CC(C)CC[n+]1ccn(C2=C([O-])c3ccccc3C(=O)/C2=N\S(=O)(=O)c2ccccc2)c1 | 29.9% (inactive) |
| CC(C)NC(=O)/C(C#N)=C\c1ccc(N(C)C)c(Br)c1 | 9.32% (inactive) |
| O=C1Nc2ccc([N+](=O)[O-])cc2C1=Nc1cccc(CO)c1 | -1.27% (inactive) |
| CCN(CC)CCCC(C)n1c2nc(=O)[nH]c(=O)c-2nc2cc(Cl)ccc21 (stereo not given) | 85.1% (active) |
| O=C(O)C(c1ccccc1)N1C(=O)/C(=C\c2ccc(-c3cccc(Cl)c3)o2)SC1=S (stereo not given) | 67.4% (active) |
| CCOC(=O)c1c(C)[nH]c2c1-c1ccccc1C(=O)C2=O | 90.1% (active) |
| N#C/C(=C/c1ccc(N2CCOCC2)o1)C(=O)N1CCOCC1 | 29.8% (inactive) |
| COC1=C(N2CCOCC2)C(=O)c2ccccc2C1=O | 12.6% (inactive) |
| COc1cc(NC(=O)COC(=O)c2ccc([N+](=O)[O-])s2)cc(OC)c1OC | 14.6% (inactive) |
| Cn1ccc(=Nc2ccc(NC(=O)c3ccc(N=c4ccn(C)c5ccc([N+](=O)[O-])cc45)cc3)cc2)cc1 | 71.3% (active) |
| Cc1[nH][nH]c(=O)c1C(c1ccc(-c2ccc(Cl)cc2)o1)c1c(C)[nH][nH]c1=O | 6.33% (inactive) |
| COc1cccc(C2/C(=C(/O)c3ccc(F)cc3)C(=O)C(=O)N2CCN(C)C)c1 (stereo not given) | 12.7% (inactive) |
| COc1ccc(S(=O)(=O)/N=C2\C=C(NS(=O)(=O)c3ccccc3)C(=O)c3ccccc32)cc1 | 83.7% (active) |
| CC1CCCN(C(=O)c2ccc3c(c2)C(=O)N(CCC2=CCCCC2)C3=O)C1 (stereo not given) | 61% (active) |
| O=C(NC1CCCC1)C(c1ccc(N2CCOCC2)cc1)N(C(=O)c1ccco1)c1ccccc1F (stereo not given) | 4.55% (inactive) |
| Cc1ccc(Nc2cc(C)nc3c(C)ccc([N+](=O)[O-])c23)cc1 | 0.827% (inactive) |
| O=C1C(Cl)=C(Oc2ccccc2)C(=O)c2ccccc21 | 95.2% (active) |
| CC(OC(=O)c1c(F)cccc1F)C(=O)NCCC1=CCCCC1 (stereo not given) | 32.7% (inactive) |
| O=c1ccc2c(-c3ccccc3S(=O)(=O)O)c3ccc(O)c(O)c3oc-2c1O | 36.2% (inactive) |
| O=C(OCC(=O)N1CCN(c2ccccc2)CC1)c1ccc([N+](=O)[O-])s1 | 22.8% (inactive) |
| CC(=O)N1C(=O)/C(=C2\SC(=S)N(NC(=O)c3ccc(O)cc3)C2=O)c2ccccc21 | 63.5% (active) |
| COCCN1C=C2C(=O)C(C)(OC(=O)C3CCCC3)C(=O)C=C2C=C1c1ccsc1 (stereo not given) | 24.9% (inactive) |
| COc1ccc(Cn2nnc3c(=O)[nH]c(C4CCN(C(=O)c5ccccc5Cl)CC4)nc32)cc1 | 17.8% (inactive) |
